Among all 1,200 compounds or so, about 400 (33%) were called active. The rule behind the calls is not given here. The list is a sample of the results. Where a call stands in place of a potency, no number is given. Potency and affinity values are given separately.

The nature of the experiment: mammalian cell cytotoxicity, dose response, cytotoxicity control (AID 434958).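 Note: cells exposed to compound for 72 hours before readout.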 The settings on record: cytotoxicity counter-screen; series mostly up to 40 µM.
As for `CCCc1cc(NC(=O)COC(=O)c2nccnc2N)n(-c2ccccc2)n1`, the compound was classed as inactive.

As for `CC(C)CCN1CC(O)=C(c2nc3ccccc3[nH]2)C1=N`, the compound was called inactive.

With `O=C(Nc1nnc(-c2ccc3c(c2)OCCO3)o1)C1CCCCC1`, the compound was called inactive.

`O=C(Nc1nc(-c2ccc3c(c2)OCCO3)cs1)c1ccc(S(=O)(=O)N2CCCCC2)cc1`: the compound was classed as inactive.

For the compound `CCSc1nnc(NC(=O)CSc2nccn2-c2cccc(C)c2)s1`, the call was inactive.

As to `Cc1c(C(=O)NCCC2=CCCCC2)sc2ncnc(N3CCCCC3C)c12` (stereo not drawn), the compound was called inactive.

As to `Cc1cc(C)c(NC(=O)CC(C)(C)C)c(Cl)c1`, the call was inactive.

Consider `COc1ccc(OC)c(NC(=O)CS(=O)(=O)c2ccccc2)c1`, for which the compound was classed as inactive.

Take `Cc1ccc(OCC(=O)Nc2ccc(-c3nc4ncccc4o3)cc2)c(C)c1`: the call was inactive.

For `Cc1cc(C)c2oc(-c3ccc(Cl)c(NC(=O)c4ccc(C#N)cc4F)c3)nc2c1`, the compound was called inactive.

On to `CCc1ccc(NC(=S)Nc2ccc3cn[nH]c3c2)cc1`, for which the compound was called inactive.

For the compound `NC(=S)N/N=C/c1ccc([N+](=O)[O-])cc1`, the result was inactive.

In the case of `O=C(COC(=O)c1ccc(Cl)cc1[N+](=O)[O-])NNC(=O)c1cccs1`, the outcome was inactive.

For the compound `NNC(=S)NC1CC2CC1C1C=CCC21` (stereo not drawn), the result was inactive.

For `CCc1nc2scc(-c3cccs3)c2c(=O)o1`, the call was inactive.

With `Cc1c(-c2ccncc2)oc2ccc(Br)cc2c1=O`, the compound was classed as inactive.

In the case of `Cc1ccc2c(Cl)cc(Cl)c(OCc3c(C)noc3C)c2n1`, the compound was classed as inactive.

Regarding `Cc1ccc(/C=N\NC(=O)c2csnn2)cc1`, the compound was classed as inactive.

Turning to `O=C(N/N=C/c1ccc(OC(=O)c2ccc3c(c2)OCO3)cc1)c1cncc(Br)c1`, the call was inactive.

As to `Cc1cccc(C)c1NC(=O)C1CC2CCC1C2` (stereo not drawn), the compound was classed as inactive.

As for `COC(=O)c1c(NC(=O)c2ccc(C)cc2)csc1C`, the call was inactive.

For the compound `Cc1ccc(C)c(N2CCN(CC3CC=CCC3)CC2)c1` (stereo not drawn), the outcome was inactive.

In the case of `Cc1cc(Br)ccc1NC(=O)c1ccccc1-c1ccccc1`, the compound was called inactive.

Consider `O=C(COC(=O)C1CC1)NCc1ccccc1Cl`, for which the outcome was inactive.

For `Cc1ccc(C2=N/C(=C\c3cccc(F)c3)C(=O)O2)cc1`, the compound was called inactive.

As for `COC(=O)c1sc(-c2ccc(C(C)(C)C)cc2)cc1NC(=O)CCC(=O)O`, the outcome was inactive.

Turning to `O=C(COc1ccc(Cl)cc1)OCC(=O)N1CCCCCC1`, the compound was classed as inactive.

Turning to `Cc1ccc(C)c(-n2c(-c3ccco3)n[nH]c2=S)c1`, the result was inactive.

As for `O=C(NN1C(=O)c2cc(Br)ccc2NC1c1ccccc1Cl)c1ccncc1` (stereo not drawn), the outcome was inactive.

For the compound `COc1ccc2cc(C3=CCCCC3)ncc2c1`, the outcome was inactive.

As to `CCOc1ccc(-c2nnc(-c3ccc(OC)cc3)o2)cc1`, the outcome was inactive.

Take `COc1cccc(/C=C/c2[nH]c(=O)[nH]c(=O)c2[N+](=O)[O-])c1O`: the call was inactive.

Consider `COc1ccc(-c2cc(C(N)=O)nc(N3CCCCCC3)n2)cc1`, for which the outcome was inactive.

As for `O=C(Cn1cnc2sc3c(c2c1=O)CCCC3)NCC(=O)Nc1ccccc1F`, the result was inactive.

Consider `CC(C(=O)Nc1sc2c(c1C(=O)NCc1ccco1)CCCC2)N1C(=O)c2ccccc2C1=O` (stereo not drawn), for which the call was inactive.

For `COc1ccccc1C(=O)Nc1sc2c(c1C(=O)NCc1ccco1)CCCC2`, the call was inactive.

`O=c1oc(-c2ccco2)nc2sc3c(c12)CCCCC3`: the compound was classed as inactive.

On to `N#Cc1cc2c(nc1SCC(=O)Nc1sc3c(c1C#N)CCC3)CCCC2`, for which the compound was classed as inactive.

In the case of `O=c1oc(-c2cccs2)nc2sc3c(c12)CCCC3`, the compound was classed as inactive.

For the compound `CCOc1nnnc2c1sc1nc(N3CCOCC3)c3c(c12)CCCC3`, the result was inactive.

On to `Fc1ccc(C2Nc3cccc4cccc(c34)N2)cc1`, for which the outcome was inactive.

As for `CCC(CC)C(=O)Nc1ccc(Sc2ccc([N+](=O)[O-])cc2)cc1`, the outcome was inactive.

Turning to `Cc1nc(S/C(=C\c2ccc(OCc3ccccc3Cl)cc2)C(=O)O)n[nH]1`, the call was inactive.

For `CCn1nnnc1SCC(=O)c1ccc(C)cc1C`, the result was inactive.

Turning to `CSc1ccccc1C(=O)Nc1ccc2c(c1)OCCO2`, the compound was classed as inactive.

As for `O=C(NN=C1CCCC1)c1cccs1`, the compound was classed as inactive.

With `COc1ccc(/C=N/Nc2nc(-c3ccc(C)cc3)c(NC(C)=O)s2)cc1OC`, the compound was called inactive.

With `CC(C)OCc1c(C(=O)Nc2nccs2)oc2ccccc12`, the outcome was inactive.

For the compound `COc1ccc(-c2cc(C(F)F)nc(-n3nc(C)cc3C)n2)cc1`, the compound was called inactive.

`Cc1onc(-c2c(Cl)cccc2Cl)c1/C(N)=N/OC(=O)C1CC1`: the compound was called inactive.

For `CCOc1ccc2cc(S(=O)(=O)N3CCCCC3)ccc2c1`, the result was inactive.

Regarding `COc1cccc(-n2c([S-])c(C(=O)Nc3ccc(S(=O)(=O)N4CCOCC4)cc3)[n+]3cc(C(N)=O)ccc23)c1`, the result was inactive.

Regarding `S=C(Nc1ccc(Cl)cc1)c1nc2ccccc2s1`, the compound was called inactive.

Consider `COc1ccc(NC(=O)CSc2nncn2C)c([N+](=O)[O-])c1`, for which the compound was classed as inactive.

Turning to `CC1(c2ccc([N+](=O)[O-])cc2)NC(=O)N(CC(=O)c2ccc3c(c2)OCO3)C1=O` (stereo not drawn), the call was inactive.

For the compound `O=C(CSc1n[nH]c(=O)n1C1CC1)c1ccc2c(c1)OCCO2`, the outcome was inactive.

For the compound `O=C(/C=C/c1ccccc1)NC1CC2CCC1C2` (stereo not drawn), the compound was classed as inactive.

Consider `O=S(=O)(Nc1ccccc1)c1ccc2c(c1)CCO2`, for which the outcome was inactive.

`Cc1ccc(-c2nc3[nH]c(=O)cc(NC(=O)C(C)C)n3n2)cc1`: the compound was called inactive.

For the compound `COCCNC(=S)N/N=C(\C)c1cccc(OC)c1`, the result was inactive.

For the compound `CCOCC(=O)Nc1ccc(F)c(F)c1`, the call was inactive.

On to `O=C(CC12CC3CC(CC(C3)C1)C2)NCc1ccc(F)cc1`, for which the result was inactive.

Regarding `O=c1c2c(nc3n1CCCCC3)sc1c(O)c(Br)ccc12`, the compound was classed as inactive.

In the case of `COc1ccc(-c2csc(/C=C/c3ccc4c(c3)OCO4)n2)cc1OC`, the outcome was inactive.

Take `COc1cc(NC(=O)c2ccc(Cl)cc2)c(OC)cc1NC(=O)CN1CCOCC1`: the result was inactive.

Take `Cc1ccccc1NC(=O)c1ccc(CN(c2ccccc2)S(=O)(=O)c2ccccc2)cc1`: the outcome was inactive.

Take `CN(C)S(=O)(=O)c1ccc(NC(=O)c2cc3ccccc3o2)cc1`: the result was inactive.

Consider `CNC(=O)Nc1cccc(-c2cc(-c3c(Cl)cccc3Cl)no2)c1`, for which the compound was classed as inactive.

Regarding `O=c1oc(-c2ccccc2)nc2sc3c(c12)CCC3`, the compound was called inactive.

For the compound `C=CCn1cc(C(=O)NCCCOC)c(=O)c2cc(S(=O)(=O)N(CC)CC)ccc21`, the compound was called inactive.

In the case of `CC(OC(=O)c1ccc([N+](=O)[O-])o1)C(=O)NC1CCCCC1C` (stereo not drawn), the compound was called inactive.

For `C#CCOc1c(Cl)cc(/C=N/NC(N)=S)cc1OCC`, the outcome was inactive.

With `BrC(=C\c1ccccc1)/C=N/N1CCN(c2ccccn2)CC1`, the compound was classed as inactive.

Regarding `Cc1ccc(C(=O)N2CCC3(CC2)Oc2ccc(F)cc2C(=O)C32CC(c3cccnc3)=NO2)s1` (stereo not drawn), the compound was called inactive.

In the case of `O=C(Nc1c2c(nc3ccccc13)CCCC2)c1ccccc1F`, the outcome was inactive.

For `COc1ccc(C(=O)Nc2ccc3nc(N4CCCCC4)cc(C)c3c2)c(OC)c1`, the compound was classed as inactive.

Turning to `COc1ccc(-c2sc3cc(OC)c(OC)cc3c2C#CCCO)cc1`, the compound was classed as inactive.

Consider `CCN(CC(=O)Nc1ccccc1OC)C(=O)c1cc(S(=O)(=O)N2CCCCCC2)ccc1OC`, for which the result was inactive.

For the compound `C/C(=N\NC(=S)NCc1ccccc1)c1cccc(Br)c1`, the call was inactive.

As to `O=C(Cc1cccc2ccccc12)N/N=C/c1ccc(O)c([N+](=O)[O-])c1`, the call was inactive.

On to `O=C(COc1cccc2cccnc12)N/N=C/c1ccc(O)cc1`, for which the call was inactive.

Consider `CN(C)c1ccc(S(=O)(=O)NCC(=O)OCC(=O)Nc2cccc(Cl)c2)cc1[N+](=O)[O-]`, for which the call was inactive.

In the case of `O=C(NCc1nc2ncc(Br)cc2[nH]1)c1ccccc1`, the result was inactive.

Source of the values: PubChem BioAssay AID434958 (Southern Research Specialized Biocontainment Screening …, 2010).
